Measured values as given in PubChem BioAssay (NCI).
The panel holds about 83,000 compounds, 20% with a hit somewhere; the sample as a whole holds those more often.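 The endpoint reported here, percent growth, reads 100 for growth as untreated, 0 for no net growth and -100 for all cells dead.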 Unmarked numbers belong to inactive results. Active and inactive are the calls of the source. How the source made its calls: active means growth percent below 10; inactive means the rest.

Tested on: HL-60(TB) leukemia
Assay: NCI-60 one-dose screen, 48 h (100 = growth as untreated, 0 = no growth, -100 = all killed)
Settings: 10 µM unless noted

SMILES | growth
O=C(Nc1ccccc1)c1sc(-c2cccc(C(F)(F)F)c2)cc1O | 40.2%
CCN1CCC2(CC1)NC(=O)c1c(c3ccc(Cl)c(Cl)c3n1C)C2C#N (centres undefined) | 30.2%
O=C(CN1CCN(c2cc3c(cc2F)c(=O)c(C(=O)O)cn3C2CC2)CC1)N/N=C/c1ccco1 | 103%
COc1ccc(C(=O)/C(=N/Nc2ccccc2)c2ccc(OC)cc2)cc1 | 88.4%
COc1ccccc1N1CCCSC1=Nc1ccccc1 | 50.1%
COc1cc(-c2n/c(=C\c3c(O)[nH]c4cc(Cl)ccc34)cc3c2=Nc2ccccc2-3)cc(OC)c1OC | 89.6%
CC(C)(C)c1cc(C=O)cc(C(C)(C)C)c1O | -23.5% (active)
CC1=NN(C(=O)c2nn(-c3ccc(Cl)cc3)cc2O)C(=O)C1 | 5.71% (active)
O=S(=O)(Nc1ccsc1-c1nc(-c2ccccc2)no1)c1cc(Cl)cc(Cl)c1 | 119%
C/C(=N\OC(=O)Nc1cccc(Cl)c1)c1ccccc1 | 110%
c1ccc(Nc2nc3c(s2)CCc2c[nH]cc2-3)nc1 | 2.15% (active)
COc1cc(C(=O)c2cnc(-c3cccc4[nH]ccc34)[nH]2)cc(OC)c1OC | -28.6% (active)
O=C(Nc1ccc(N=Cc2ccccc2O)cc1)NC1C=c2ccccc2=CC1 (centres undefined) | 79.4%
CC1(C)CC[C@]23CC[C@]4(C)[C@H](CC[C@@H]5[C@@]6(C)C/C(=C/c7ccncc7)C(=O)C(C)(C)[C@@H]6CC[C@]54C)[C@H]2[C@H]1OC3 | 61%
